JMJD2A Tudor inh = blocks the human JMJD2A Tudor domain | O75164 | AID 504339 | 390,000 tested, 4.4% active | AlphaScreen JMJD2A-Tudor / H3K4me3 peptide binding | Potency, µM (series often up to 114 µM), inactives show at the top dose activity change, negative = inhibition, actives largely listed as inhibitors; also: % is scaled to controls: 0 for no effect and ±100 for the full control effect; nearly all actives have a fitted effect of over 50% in size
HP1b binding inh = inhibitors of HP1-beta chromodomain binding to methylated histone tails; AID 540317; Potency, µM (top dose mostly 114 µM), inactives show top-dose activity change, negative = inhibition, hits mostly inhibitors; 390,000 tested, 0.56% active; P83916; AlphaScreen HP1-beta / biotin-H3K9me3 peptide binding; also: nearly all actives have a fitted effect of over 70% in size
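HP1-beta protein (50 nM final) preincubated 30 min at room temperature with biotinylated H3(1-18)K9me3 peptide (50 nM) in PBS pH 7.4, 0.01% Tween-20, then compound added for 30 min. AlphaScreen streptavidin donor/nickel chelate acceptor beads (10 ug/mL final), 30 min dark, luminescence read.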
G9a block = G9a (human) methyltransferase inhibition; Q96KQ7; G9a H3K9 monomethylation, AlphaScreen, 2 h; Potency, µM (highest dose often 102 µM), for inactives: at the top dose activity, negative = inhibition, usual class: inhibitors; 350,000 tested, 8.8% active; also: % is scaled to controls: 0 for no effect and ±100 for the full control effect; nearly all actives have a fitted effect of over 75% in size
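AlphaScreen detection with an anti-monomethyl H3K9 antibody quantified product after a 2 h room-temperature reaction containing 500 nM biotinylated H3K9 peptide, 20 µM SAM and 20 nM enzyme, which had been preincubated 15 min with compound.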
Sfp PPTase inh = Sfp phosphopantetheinyl transferase inhibition; 310,000 tested, 3.5% active; Q9F4F7; Potency, µM, inactives show largest response in the series, negative = inhibition, most hits filed as inhibitors; Biochemical Sfp PPTase activity, qHTS;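 also: the enzyme is Sfp with the accession as filed and its product quenches rhodamine fluorescence; 0% = enzyme reaction without inhibitor and -100% = no enzyme wells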
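Compounds were incubated with enzyme (final 15 nM) for 15 min at room temperature before substrate addition started the reaction. Fluorescence at 525 nm excitation, 598 nm emission was recorded immediately and after 30 minutes.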
L3MBTL1 block = blocks human L3MBTL1; Q9Y468; AID 485360; AlphaScreen L3MBTL1–H3K9me1 peptide binding; Potency, µM (titrated, usually from 57.1 µM), for inactives: top-dose activity, negative = inhibition, usual class: inhibitors; 230,000 tested, 0.66% active; also: % is scaled to controls: 0 for no effect and ±100 for the full control effect; nearly all actives have a fitted effect of over 60% in size
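AlphaScreen assay: L3MBTL1 (50 nM final) was preincubated 30 min at room temperature with biotinylated H3(1-15)K9me1 peptide (75 nM final), then 30 min with library compounds; streptavidin donor and nickel chelate acceptor beads (10 ug/mL final) added, 30 min dark.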
BAZ2B block = inhibitors of human BAZ2B bromodomain; Q9UIF8; AlphaScreen BAZ2B-H3K14Ac peptide displacement; Potency, µM (titrated, usually from 114 µM), for inactives: at the top dose activity change, negative = inhibition, actives largely listed as inhibitors; 360,000 tested, 4.4% active; AID 504333; also: % is scaled to controls: 0 for no effect and ±100 for the full control effect; nearly all actives have a fitted effect of over 60% in size
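Compounds, titrated to a top concentration of 110 uM, were incubated 30 min at room temperature with preformed BAZ2B/acetyl-K14 H3 peptide complex (50 nM each). Proximity signal was measured by AlphaScreen after 20 min with beads.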
* marks the source's active call; other numbers are inactive results; ? = inconclusive; · = no result shown; [ ] = another dose, or the depositor's remark. An excerpt weighted towards active compounds, which were near 12% of everything screened. Calls follow the shape of the dose curve; as a rule, active = well fitted curve in the direction sought with a large enough effect; inconclusive = small, poorly fitted or top-dose-only effect, or another doubt; inactive = no such curve, though single readings can be large; an effect the other way counts as inactive or inconclusive. Potency is read from the fitted curve at half-maximal effect.

SMILES	JMJD2A Tudor inh	HP1b binding inh	G9a block	Sfp PPTase inh	L3MBTL1 block	BAZ2B block
COC(=O)C1=C(C)N(c2ccc(C)cc2)/C(=C/c2cccs2)C1=O	-22%[57.1 µM]	47%	-3%[59 µM]	3%	-4%	7%
O=C(Nc1cccc(Cl)c1Cl)C1CCCO1 (stereo unspecified)	-3%	52%	16%[59 µM]	12%	3%	9%
OCc1ccc2c(c1)c(-c1ccc3c(c1)OCCO3)c(-c1ccccc1)n2-c1ccccc1	45µM*	-17%	-3%[0.501 µM]	·	-28%	?
COc1cccc(-c2cncnc2N(C)Cc2ccco2)c1	·	·	-44%[0.501 µM]	?	·	·
CCOc1cc(C(=O)NCc2ccccc2)ccc1OCC(=O)N1CCOCC1	-9%	39%	-66%	22%	1%	-23%
O=C(NCc1cccs1)c1ccc2c(c1)sc1nc(-c3ccccc3)cn12	-9%	25%	-26%[59 µM]	·	·	-9%
Cc1cccc(C)c1Nc1c(-c2ccccn2)nc2c(C)cccn12	10µM*	-18%	-38%[59 µM]	·	·	?
CCCn1c(-c2ccc(F)cc2)nc2c(NCCCCN3CCCC3)nc(C)nc21	·	·	·	9%	·	·
O=C(Nc1ccc(S(=O)(=O)NCc2ccco2)cc1)c1ccc(F)cc1	-24%	-8%	?	4%	·	?
CC(C)CN(C(=O)CSc1nn(-c2ccc(Cl)cc2)c(=S)s1)C1CCS(=O)(=O)C1 (stereo unspecified)	-15%	5%	20µM*	6%	27%	0%
CCCCc1ccc(NC(=O)CSc2nnc3[nH]c(=O)cc(C)n23)cc1	-11%	45%	-3%[59 µM]	·	·	2%
CC(=O)NCCNc1nc(-c2ccc3c(c2)OCO3)nc2ccccc12	·	·	-35%[0.501 µM]	23%	·	·
COc1ccc(N2CCN(C(=O)C3CCCN(S(=O)(=O)c4ccc(F)cc4)C3)CC2)cc1 (stereo unspecified)	-32%	-17%	·	-15%	·	40µM*
COc1ccc(Cn2nnnc2C(c2ccc(N(C)C)cc2)N2CCC(C)CC2)cc1 (stereo unspecified)	45µM*	-48%	-121%[59 µM]	0%	-11%	28µM*
CC(=O)c1ccc(N2CCN(CC(=O)Nc3cc(C)on3)CC2)cc1	-8%	31%	-2%	17%	·	-14%
N#CC1=C(N)S[C@@H](C(=O)c2ccc(F)cc2)[C@@H]1c1cccs1	?	-7%	10µM*	?	-17%	?
COc1cc(CC(=O)N2CCN(S(=O)(=O)c3ccc(C)cc3)CC2)cc(OC)c1OC	1%	51%	·	·	5%	·
CCCn1c(N)c(C(=S)NC(=O)C2CC2)c(=O)n(C)c1=O	-21%	15%	52%[59 µM]	50µM*	3%	-5%
O=C1CCCC(O)=C1N=Nc1c(Cl)cc(C(F)(F)F)cc1Cl	?	-7%	·	?	-53%	71µM*
CCCCN(C(=O)c1ccc(S(=O)(=O)N(C)c2ccccc2)cc1)c1c(N)n(CCC)c(=O)[nH]c1=O	-16%	19%	·	·	·	·
O=C1N=c2ccccc2=C1c1sc(Nc2cccc(O)c2)nc1O	?	-15%	?	-25%	0%	56µM*
Cc1ccc(Cn2c(CNS(=O)(=O)c3cccc([N+](=O)[O-])c3)nc3cccnc32)cc1	-32%	17%[57 µM]	40%[59 µM]	·	·	-18%
Cc1ccccc1N1C(=O)c2cccc3cccc(c23)C1=O	-3%	33%	7%	50µM*	-1%	12%
COC(=O)CCCCCN1C(=O)NC(CC2CC2)C(C(=O)OCc2ccccc2)=C1C (stereo unspecified)	·	·	·	10%	·	·
CCCN1C2=C(C(=O)CC(C)(C)C2)C(c2ccc(F)cc2)C2=C1c1ccccc1C2=O (stereo unspecified)	-30%	?	11µM*	6%	·	?
CC(=O)C1=C(O)C(=O)N(c2ccc(O)cc2)C1c1cccc(F)c1 (stereo unspecified)	-16%	17%	-20%	3%	·	5%

Bioassay records as filed in PubChem BioAssay.
